Among all 4,400 compounds or so, about 3,700 (84%) were called active.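 Rule for the calls: active = inhibition above about 39% in either of two replicate wells at 20 µM (limit read from the data); inactive = the rest.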 So high a share suggests a set chosen from earlier hits. Only a sample is shown.
Assay: growth inhibition of tim23-1 ts yeast, retest – luminescence, single concentration, confirmation (AID 463218);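 note: temperature-sensitive tim23-1 mutant grown at 25 °C; 0% = DMSO wells with yeast and 100% = medium wells without yeast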
Conditions: S. cerevisiae tim23-1 growth, BacTiter-Glo luminescence, 24 h; at 20 µM; hits give high values

inhibition, active:
Cc1ccc(-c2nn(C(C)(C)C)c3ncnc(N)c23)cc1 65.7%
c1ccc(-c2nnc3n2NC(c2ccc4c(c2)OCO4)S3)cc1 (configuration not stated) 43.8%
Cc1[nH][nH]c(=O)c1C(c1ccc(-c2ccc(Cl)cc2)o1)c1c(C)[nH][nH]c1=O 62.4%
Cc1ccc2c(c1)c1ncnc(N3CCc4ccccc4C3)c1n2C 45.2%
CC(=NCc1ccc2c(c1)OCO2)C1=C(O)c2ccccc2C1=O 67.6%
Cc1ccc(Oc2nc(-c3ccccn3)nc3ccccc23)cc1 46.1%
Cn1c(=O)c(C(=O)Nc2ncccn2)c(O)c2ccccc21 53.4%
Cc1cccc(C)c1NC(=O)C(Cl)C(=O)c1ccccc1 (configuration not stated) 68.8%
Clc1ccc(Nc2ccc3ccccc3n2)cc1 43.8%
Nc1ccccc1SC(C[N+](=O)[O-])c1ccccc1 (configuration not stated) 89.4%
Clc1ccc(Nc2nc(-c3cccs3)cs2)nc1 68.5%
O=C(N[C@H]1C/C=C\C(c2cccc(F)c2)N(Cc2ccccc2)C(=O)C1)OCC1c2ccccc2-c2ccccc21 (some centres not stated) 40%
O=C1Nc2ccccc2/C1=C/c1ccnc2ccccc12 56.8%
O=C(Nc1nc(-c2ccco2)c(-c2ccco2)s1)c1ccco1 77.3%
Cc1cccc(/C(N)=N/OC(=O)c2ccccc2Cl)c1 75.3%
COc1ccc(C(=O)NC(=S)NC2CCCCC2)cc1 59.2%
CCC1=NN(C(=O)Cc2ccc([N+](=O)[O-])cc2)C(O)(c2ccc(Br)cc2)C1 (configuration not stated) 45.7%
Cc1cc(C)c(S(=O)(=O)c2ccccc2)c(OC(=O)c2c(F)cccc2Cl)n1 61.8%
COc1ccccc1-c1n[nH]c2c1[C@H](C)CC[C@H]2C(C)C 61.8%
CC(=O)Oc1ccc(N(C(C)=O)S(=O)(=O)c2ccc3ccccc3c2)cc1Br 52.9%
CN(C)/N=C/c1cn(-c2ccccc2)nc1-c1cccnc1 43%
CNC(=O)/C(C#N)=C/c1c(F)cccc1Cl 71.8%
Cc1ccccc1OCC(=O)Nc1ccc(N2CCN(C(=O)C(C)C)CC2)c(Cl)c1 76.3%
COc1cc(/C=C(\C#N)c2nc3ccccc3[nH]2)ccc1O 54.2%
N/C(=N\OC(=O)CC1CCCCC1)c1ccccc1 53.1%
COC(=O)N/N=C/c1ccc(-c2ccc(Cl)c(Cl)c2)o1 43.3%
O=c1oc(-c2ccccc2NS(=O)(=O)c2ccc(Cl)cc2)nc2ccccc12 56%
O=C(NC(=S)NC1CCCCC1)c1ccc(Cl)cc1 53.2%
CC1CC2=C(CC1/C=N/NC(N)=S)C(C)(C)CCC2 (configuration not stated) 43.6%
O=[N+]([O-])c1ccc(C=Nc2ccc(Cl)cc2Cl)s1 77.5%
Cc1cc(Nc2ccccc2)n(C(=O)c2ccc(N)cc2)n1 55.7%
N#C/C(=C\c1cccnc1)C(=O)Nc1ccc(SC(F)F)cc1 65.7%
O=C(N/N=C\c1cccc(Br)c1)c1ccccc1-n1cccc1 50.8%
Cc1cc(N)n2nc(-c3ccc(C(C)(C)C)cc3)cc2n1 72.7%
O=C(Nc1ccc2oc(-c3ccccc3F)nc2c1)c1ccco1 82.7%
Cc1cccc(C)c1N1C(=O)CN(Cc2ccccc2)C1=S 44.8%
Cc1ccc2nc(Nc3ccccc3)cc(C)c2c1 43.1%
O=C1c2cccc3c([N+](=O)[O-])ccc(c23)C(=O)N1CC1CCCO1 (configuration not stated) 86.2%
O=C1NC(Nc2nc3ccccc3s2)(C(F)(F)F)C(=O)N1C1CCCCC1 (configuration not stated) 63.5%
CN(C(=O)CC(NC(=O)c1ccccc1)(c1ccccc1)c1ccccc1)c1ccccc1 44.1%
CC(=O)Oc1ccc2c(c1)C(=O)c1ccccc1C2=O 68.2%
CCC(=O)Nc1nc(C)c(C(=O)Nc2cccc(Cl)c2)s1 75.2%
Cn1nc(C(F)(F)F)c2cc(NC(=O)OCC(C)(C)C)sc21 41.3%
O=C(Oc1c(-c2ccco2)oc2ccccc2c1=O)c1cccnc1 67.5%
O=C1c2ccccc2S(=O)(=O)N1CC(O)Cn1c2ccccc2c2ccccc21 (configuration not stated) 90.8%
COc1cc(NC(=O)c2cccs2)ccc1NC(=O)c1ccccc1Cl 42.2%
CCOc1ccc(C(c2c(C)[nH][nH]c2=O)c2c(C)[nH][nH]c2=O)cc1OCC 41.6%
c1ccc(-c2nc(NCc3ccco3)c3ccccc3n2)cc1 64.7%
CCCc1[nH]nc2c1C(c1ccc(Br)s1)C(C#N)=C(N)O2 (configuration not stated) 73.6%
COc1ccc(-c2cc(C3CCN(c4ncccc4[N+](=O)[O-])CC3)[nH]n2)cc1 46%
CCC(C)c1ccc(NC(=O)COC(=O)C2CCCC2)cc1 (configuration not stated) 49.4%
O=C(Oc1ccc([N+](=O)[O-])cc1)c1ccc2ccccc2n1 70.7%
O=c1c(-c2ccc3c(c2)OCCO3)c(C(F)(F)F)oc2cc(O)cc(O)c12 63.5%
Cc1ccc(Nc2nc(-c3ccc(O)cc3O)cs2)nc1 70.4%
O=C(NC(Nc1nc2ccc([N+](=O)[O-])cc2s1)(C(F)(F)F)C(F)(F)F)c1ccccc1 87.3%
CC(=NCc1ccco1)C1=C(O)c2ccccc2C1=O 50.4%
O=c1ccc2c(-c3ccccc3S(=O)(=O)O)c3ccc(O)c(O)c3oc-2c1O 43.4%
COc1ccc(/C=C2/C(=O)N(c3ccccc3)N=C2C)c(OC)c1 49.5%
Cc1ccoc1C(=O)Nc1cccc(Oc2ccccc2)c1 75.2%
CCOc1ccc(NC(=O)CCC(=O)N/N=C/c2ccc([N+](=O)[O-])s2)cc1 76.9%
C=CCNC(=O)c1ccc2c3n(nc2c1)-c1ccc(C)cc1CO3 75.2%
Fc1ccccc1-c1cc2cc3c(cc2cn1)OCO3 59%
Cc1cccc(NC(=S)Nc2ccc(Cl)c(Cl)c2)c1 63.8%
COCCNC(=O)/C(C#N)=C/c1cccc(OCc2ccccc2)c1 67%
COc1ccc(Nc2nc(N)nc(CSC(=S)N3CCC(C)CC3)n2)cc1 49.7%
Cc1ccc2cc3cc(C(=O)N4CCCCCC4)oc3nc2c1 56%
CCc1ccc2c(c1)C1(NN=C(c3ccccc3)S1)C(=O)N2 (configuration not stated) 53.2%
C/C(=N/NC(=O)c1cc(Cl)ccc1O)C12CC3CC(CC(C3)C1)C2 59.9%
CCCCCCc1ccc(O)cc1O 45.3%
Cc1ccc(Oc2cnn(-c3ccccc3)c(=O)c2Br)cc1 39.4%
Oc1c(Cl)cc(Cl)c(Cl)c1Cc1c(O)c(Cl)cc(Cl)c1Cl 95.3%
CCc1ccc(C(=O)NC(=S)Nc2ccccc2N2CCOCC2)cc1 49.2%
N/C(=N\OC(=O)CCc1ccccc1)c1ccc(Cl)cc1 67.7%
CCc1ccc2oc(-c3ccc(N)cc3)nc2c1 58.8%
Cc1cccc(Oc2c([N+](=O)[O-])c(=O)n(C)c3ccccc23)c1 59.6%
O=Cc1cn(-c2ccccc2)nc1-c1ccccn1 57.2%
Cc1ccc(C2CC(=O)NC(SCC(=O)OCc3ccccc3)=C2C#N)o1 (configuration not stated) 53.8%
COc1ccc(NC(=O)Nc2cccc3cccnc23)cc1 42.3%
Cc1cc(Nc2ccc(Br)cc2)nc2ccccc12 68.2%
O=C1CSC(=S)N1c1ccc(Cl)c(Cl)c1 76%
O=C(Nc1ccccc1)c1nnsc1S(=O)(=O)c1ccc(Cl)cc1 93%
Cc1ccc(C(=O)COc2cccc(NC(=O)c3ccco3)c2)cc1 52.7%
N/C(=N\OC(=O)c1cc(-c2ccccc2)nc2ccccc12)c1ccncc1 80.8%
O=C(N/N=C/C=C/c1ccco1)c1cccs1 68.9%

inhibition, inactive:
CCCC(=O)N1CCN(c2nnc(-c3ccc(C)cc3)c3ccccc23)CC1 16%
O=c1nc2s/c(=C\c3ccco3)c(=O)n2nc1Cc1ccccc1 -20.4%
Cc1ccccc1C(=O)NC(=S)NC1CC1 12.2%
Cc1ccc(N=Cc2c(O)cc(C)oc2=O)c(C)c1 12.4%
Oc1ccccc1-c1cc(-c2ccc(Cl)cc2)n[nH]1 -21.6%
CN1C(=O)/C(=N/OC(=O)c2ccccc2Br)c2ccccc21 -64.7%
FC(F)(F)c1cccc(Nc2ncnc3ccccc23)c1 29%
O=C(N/N=C\c1cc(Br)c(Br)o1)C1COc2ccccc2O1 (configuration not stated) 31%
CCCNc1ncnc2sc(C)c(C)c12 27.9%
Cc1cccc(NC(=O)c2nc(S(=O)(=O)Cc3ccccc3)ncc2Cl)c1 -88.7%
COc1ccc(NC(=O)/C(Cl)=C(/Cl)S(=O)Cc2ccc(C)cc2)cn1 (configuration not stated) 27.6%
C/C(=N\NC(=S)NCc1ccccc1)c1ccc(Cl)cc1 36.7%
O=C(NC(=S)Nc1cccc2c(O)cccc12)c1cccc(Br)c1 23.2%
Cc1cccc(Nc2nc(-c3ccccc3)cs2)n1 23.9%
CCn1c2ccccc2c2cc(NC(=S)N3CCOCC3)ccc21 31.6%
CCc1ccccc1NC(=O)CN(c1ccc(OC)cc1OC)S(=O)(=O)c1ccccc1[N+](=O)[O-] 32.9%
COc1cc(/C=N/Nc2nc3ccccc3s2)ccc1O 33.5%
Cc1cc2ncn(CCCCOc3ccccc3)c2cc1C 27.3%
